High-throughput results deposited in PubChem BioAssay by National Center for Advancing Translational Sciences (NCATS).
Cycloheximide cs: affects cycloheximide protein synthesis inhibition readout, counter-screen; cell reporter, cycloheximide protein synthesis inhibition counterscreen; AID 2314; actives 12% (n = 300,000); max response, %; in the data active = max response mostly above about 13%, no sharp cut-off; inactive = mostly below about 14%; note: read at 38.3 µM for the half of the compounds with a filed dose
HCV inhibitor: blocks hepatitis C virus; AID 651820; Huh7.5.1 HCVcc-Cre infection, luciferase reporter, 44 h; actives 3.4% (n = 340,000); Potency, µM (highest dose often 41.8 µM), most hits filed as inhibitors
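Cells seeded at 1,000/well and cultured 4 h, then compounds added followed by HCVcc-Cre virus (~0.5 moi). After 44 h further culture, luciferase substrate was added, plates held 15 min at room temperature, and luminescence read for 15 sec.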
Pf growth 48h: inhibits P. falciparum growth in the first generation, 48 h; actives 5.9% (n = 310,000); P. falciparum luciferase growth in erythrocytes, 48 h; Potency, µM (highest dose often 28.7 µM), most hits filed as inhibitors
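Cell-based growth assay: transgenic P. falciparum expressing firefly luciferase, cultured in red cells within RPMI 1640 containing 0.5% w/v Albumax, 24 mM bicarbonate and gentamycin. A drop in luciferase activity indicates inhibition.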
Pf growth 96h: inhibits malaria parasite growth, 96 h; P. falciparum luciferase reporter growth, 96 h; Potency, µM (doses to about 28.7 µM), most hits filed as inhibitors; actives 6.9% (n = 320,000)
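Plates of compound plus infected erythrocytes (2% hematocrit, 0.05% parasitemia final) incubate 96 hours, 37 C, 5% CO2. Detection reagent added; reduced luminescence from the parasites' luciferase reporter flags inhibition.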
HCMV antiviral: human cytomegalovirus inhibition; actives 4.5% (n = 410,000); activity change, negative = inhibition, % at 57.5 µM; HFF cells, HCMV-luciferase reporter, 72 h; active compounds read low; in the data active = activity change below about -60%; inconclusive = no clear call, values can overlap the other calls; inactive = above about -39%
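Luciferase read-out from HCMV-luciferase-infected HFFs (MOI 1 PFU/cell) 72 h post infection at 37C; compounds added after 16 h cell attachment; activity normalized between buffer-only basal and Salinomycin (10uM) inhibitor controls.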
Shiga toxin inh: inhibitors of Shiga toxin in Vero cells; actives 9.2% (n = 290,000); AID 2315; Vero cells, Shiga toxin protein synthesis inhibition reporter; inhibition, % at 38.7 µM; in the data active = inhibition mostly above about 28%, no sharp cut-off; inactive = mostly below about 43%
Large screens that a line does not name were inactive. Rows were chosen to be rich in hits. Some 21% of all compounds tested hit in one or more screens of this group. Unless noted, calls come from the whole dose curve; as a rule, active = well fitted inhibition curve with a large enough effect; inconclusive = small, poorly fitted or top-dose-only effect, or another doubt; inactive = no such curve, though single readings can be large or run the other way.

CCOC(=O)N1CCc2c(sc(NC(=O)c3ccc(Cl)s3)c2C(N)=O)C1	Pf growth 48h inconclusive, Pf growth 96h 13µM (no result: HCMV antiviral)
Cc1cccc(NC(=O)c2oc3ccccc3c2NC(=O)Cc2coc3cc(C)cc(C)c23)c1	none (no result: Cycloheximide cs, HCV inhibitor, Pf growth 48h, Pf growth 96h, Shiga toxin inh)
Nc1ccccc1-c1ccn[nH]1	none (no result: Cycloheximide cs, Pf growth 48h, Pf growth 96h, Shiga toxin inh)
CCc1cc(CC)c(/C=N/NC(N)=O)c(CC)c1	HCV inhibitor 11µM
NC(=O)C1CCCN(C(=O)CCC(=O)c2cccs2)C1 (centres undefined)	none (no result: Cycloheximide cs, Pf growth 48h, Pf growth 96h, Shiga toxin inh)
CCCn1c(O)c(N=Nc2ccc3ccccc3n2)c2ccccc21	Cycloheximide cs 30, HCV inhibitor inconclusive, Shiga toxin inh 42
COc1ccc(NC(=O)CCc2nnc3n(C)c(=O)c4sccc4n23)cc1Cl	none (no result: Cycloheximide cs, HCV inhibitor, Pf growth 48h, Pf growth 96h, Shiga toxin inh)
COc1ccc(NC(=S)N(CCCN2CCOCC2)Cc2cn(C)c3ccccc23)cc1OC	HCV inhibitor inconclusive, Pf growth 48h inconclusive, Pf growth 96h 4.1µM, HCMV antiviral -87
CCc1ccccc1Nc1nc(N)nc(COC(=O)c2cccn2C)n1	Cycloheximide cs 30, HCV inhibitor inconclusive, HCMV antiviral -65
CSc1cccc(CNC(=O)C2CCC(=O)N(Cc3cccc(C(F)(F)F)c3)C2)c1 (centres undefined)	Cycloheximide cs 22.5, Shiga toxin inh 85.9
Cc1cnc(C(=O)N2CCc3c([nH]c4ccccc34)C2c2ccc(F)cc2)cn1 (centres undefined)	Pf growth 48h 5.22µM, Pf growth 96h inconclusive
CCC(Oc1ccccc1)C(=O)Nc1cc(C)on1 (centres undefined)	Cycloheximide cs 15.2, Pf growth 96h inconclusive, Shiga toxin inh 37.7
O=C(Nc1ccc(S(=O)(=O)NC2=NCCCCC2)cc1)c1cccs1	HCV inhibitor inconclusive, HCMV antiviral -102 (no result: Cycloheximide cs, Pf growth 48h, Pf growth 96h, Shiga toxin inh)
CCOC(=O)c1cnc2ccc(OCC)cc2c1NCc1cccnc1	Cycloheximide cs 26.6, HCV inhibitor inconclusive, Pf growth 48h inconclusive, Pf growth 96h 6.57µM, HCMV antiviral inconclusive, Shiga toxin inh 42.4
COc1ccc(CN2COc3ccc4c(C)cc(=O)oc4c3C2)cc1	none (no result: Cycloheximide cs, HCV inhibitor, Pf growth 48h, Pf growth 96h, Shiga toxin inh)
COc1ccccc1N1CCN(C(=O)COc2ccc(C)cc2Br)CC1	HCV inhibitor inconclusive, Pf growth 96h inconclusive
CCC1(c2ccccc2)NC(=O)N(CC(=O)Nc2cc(C(F)(F)F)ccc2N2CCCC2)C1=O (centres undefined)	Pf growth 48h inconclusive, Pf growth 96h inconclusive (no result: Cycloheximide cs, Shiga toxin inh)
CCOc1cc(Cn2c(-c3ccc(O)c(OCC)c3)nc3ccccc32)ccc1O	none (no result: Cycloheximide cs, HCV inhibitor, Pf growth 48h, Pf growth 96h, Shiga toxin inh)
CCOC(=O)c1ccc(N2C(=O)c3n[nH]c(-c4cccs4)c3C2c2ccc(O)c(OC)c2)cc1 (centres undefined)	HCMV antiviral -74 (no result: Cycloheximide cs, HCV inhibitor, Pf growth 48h, Pf growth 96h, Shiga toxin inh)
O=C(CS(=O)(=O)c1ccc(F)cc1)NCCS(=O)(=O)c1ccccc1	HCV inhibitor inconclusive
COC(=O)c1ccccc1NC(=O)c1oc2ccc3c(c2c1C)C(=O)CC(C)(C)O3	none (no result: Cycloheximide cs, HCV inhibitor, Pf growth 48h, Pf growth 96h, Shiga toxin inh)
Cc1cc(Br)ccc1NC(=O)c1cc2c(=O)n(C)c3cc(Cl)ccc3c2s1	none (no result: Cycloheximide cs, HCV inhibitor, Pf growth 48h, Pf growth 96h, Shiga toxin inh)
CCc1nc(SCc2cc(Cl)ccc2OC)n[nH]1	Pf growth 48h inconclusive
CSc1ccc(CN(C)Cc2cc(=O)oc3c(C)c(C)ccc23)cc1	HCV inhibitor inconclusive, Pf growth 48h inconclusive
Cn1cc(C(=O)c2ccc(Cl)cc2Cl)cc1C(=O)N/N=C(\N)COc1ccc(Cl)cc1	HCV inhibitor 13µM, Pf growth 96h 9.3µM
CCCSc1ccc([C@H]2N[C@@](CC(C)C)(C(=O)OC)[C@H]3C(=O)N(CC)C(=O)[C@@H]23)cc1	HCV inhibitor inconclusive (no result: Cycloheximide cs, Pf growth 48h, Pf growth 96h, Shiga toxin inh)
CCOc1ccc(CNC(=O)Cn2c(=O)c3cccn3c3cccnc32)cc1	none (no result: Cycloheximide cs, HCV inhibitor, Pf growth 48h, Pf growth 96h, Shiga toxin inh)
O=C(CCN1CCOCC1)c1ccc2c(c1)OCCO2	HCV inhibitor 11µM
Cc1ccc2nc(-c3cccc(Br)c3)cc(C(=O)NC3=NCCS3)c2c1	Pf growth 48h 4.7µM, HCMV antiviral inconclusive, Shiga toxin inh 76
O=C(N[C@H](Cc1ccccc1)C(=O)NC1CCCCC1)[C@H]1O[C@@H](n2ccc(=O)[nH]c2=O)[C@H](O)[C@@H]1O	none (no result: Cycloheximide cs, HCV inhibitor, Pf growth 48h, Pf growth 96h, Shiga toxin inh)
Cc1cc(C)c2c(N)c(-c3nc4ccccc4[nH]3)sc2n1	Cycloheximide cs 45, Shiga toxin inh 81
Cc1ccc(C)c(CN2C(=O)C3CCCN3c3ccc(C#N)cc32)c1 (centres undefined)	HCV inhibitor inconclusive, Pf growth 48h inconclusive, Pf growth 96h 9.3µM
CCOC(=O)Cn1c(C)[n+](CC(=O)c2ccccc2)c2ccccc21	Pf growth 48h inconclusive, Pf growth 96h 5.2µM
O=C(Nc1nc(NC(=O)c2ccco2)n(-c2ccccc2)n1)c1ccccc1	HCV inhibitor inconclusive, Pf growth 48h inconclusive, HCMV antiviral -100
CCCc1nc2ccc(C)cn2c1Cc1ccccc1C(F)(F)F	HCMV antiviral -69 (no result: Cycloheximide cs, HCV inhibitor, Pf growth 48h, Pf growth 96h, Shiga toxin inh)
